Measured values taken from PubChem BioAssay (NCI).
About 83,000 compounds went through this panel and 20% of them were active in at least one assay; those are over-represented in the sample as a whole.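 Percent growth is the endpoint: 0 to 100 indicates growth inhibition (40 means 60% inhibition), 0 means no net growth, and negative values indicate cell death.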 Unmarked numbers belong to inactive results. Active and inactive are the calls of the source. The calls were made as follows: active = growth percent below 10; inactive = the rest.

The compounds below were run on DU-145 prostate (assay: NCI-60 one-dose screen, 48 h (100 = growth as untreated, 0 = no growth, -100 = all killed)). Conditions: 10 µM unless noted.
`COc1cc2c3c(c1)nc(C)n3CCC2` showed a growth of 109%.
For `Cc1sc2c(c1C)c(=O)nc1c(-c3nc4ccccc4s3)n[nH]n12`, the growth was 106%.
For `COc1cc2c(cc1OCCCCCN1CCN(c3ncnc4ccccc34)CC1)N=CC1CCCN1C2=O` (centres undefined), the growth was -20.8% (active).
In the case of `COc1cc2c(cc1OCCCCN1CCN(CC(=O)Nc3ccc(Cl)cc3C(=O)c3ccccc3Cl)CC1)N=CC1CCCN1C2=O` (centres undefined), the growth is reported as -95.9% (active).
`CCOC(=O)C1=C(C)NC(=O)NC1c1cc(=O)oc2ccc(C)cc12` (centres undefined) was tested, and the growth was 104%.
`COc1ccc2nc3cc(Cl)ccc3c(Nc3ccc(N(C)C)cc3)c2c1` gave a growth of 91%.
In the case of `C[C@@H](C[C@H](CCO)c1cc(C(F)(F)F)cc(C(F)(F)F)c1)c1ccc2ccccc2c1`, the growth is reported as 93.2%.
`COc1ccc2c(CCCc3ccc(Cl)cc3Cl)c3[n+](cc2c1OC)CCc1cc2c(cc1-3)OCO2` was tested, and the growth was 17.9%.
In the case of `COc1cc2c(cc1OCCCCCCN1CCN(c3ncnc4ccccc34)CC1)N=CC1CCCN1C2=O` (centres undefined), the growth is reported as 4.65% (active).
With `c1cc[n+](Cc2c3ccccc3cc3c2ccc2ccccc23)cc1` the growth was 57.2%.
For `CC(C)[C@@H]1CC[C@]2(CO2)[C@@H]2C(=O)OCC(C(=O)O)=C[C@H]21`, the growth was 7.04% (active).
`N#Cc1c(NC(=O)c2cccs2)[n+]([O-])c2ccc(F)cc2[n+]1[O-]` was tested, and the growth was 103%.
`CC(CCCC(=O)O)c1ccoc1` (centres undefined) gave a growth of 103%.
`CCCCCCCC(=O)SCC/C=C/[C@@H]1CC(=O)NCc2nc(co2)C2=N[C@@](C)(CS2)C(=O)N[C@@H](C(C)C)C(=O)O1` was tested, and the growth was 7.24% (active).
`Nc1c(C(=O)c2ccccc2)sc2nc(-c3cccs3)ccc12` gave a growth of 20.6%.
In the case of `COc1ccc2c(CCCCC(c3ccccc3)c3ccccc3)c3[n+](cc2c1OC)CCc1cc2c(cc1-3)OCO2`, the growth is reported as -80% (active).
`CC(C)(C)C(=O)OCOP(=O)(OCOC(=O)C(C)(C)C)C1CCCN(OC(=O)c2ccccc2)C1=O` (centres undefined) showed a growth of 36.9%.
In the case of `O=C(Cc1ccccc1)Nc1nnc(NC2CCN(c3nnc(NC(=O)Cc4ccccc4)s3)CC2)s1`, the growth is reported as 91.7%.
`CCCCCCC1(/C=N/NC(N)=O)NC(=O)NC1=O` (centres undefined) showed a growth of 107%.
`CC(N)C(Cc1ccc(Cl)cc1)c1ccc(Cl)cc1` (centres undefined) showed a growth of 61%.
`CC(C)[C@@H](C)/C=C/[C@@H](C)[C@H]1CCC2=C3C=CC4=CC(=O)CC[C@]4(C)[C@H]3CC[C@@]21C` was tested, and the growth was 105%.
With `CCOC(=O)C1=C(C)N=C2Sc3cc(OC(F)(F)F)ccc3N2[C@H]1c1ccccn1` the growth was 46.5%.
With `COC(=O)[C@]12CC[C@@H](C)[C@H](C)[C@@H]1C1=CC[C@@H]3[C@@]4(C)C(c5cnco5)=C[C@@](C)(CO)C4=CC[C@@]3(C)[C@]1(C)CC2` the growth was 29.4%.
With `C=C1C(=O)O[C@H]2[C@H]1CC/C(Cn1cc(-c3cc(C)c(C)cc3C)nn1)=C\CC[C@@]1(C)O[C@@H]21` the growth was -100% (active).
With `C=C1C(=O)O[C@H]2[C@H]1CC/C(CNC(=O)c1cc3cc(OC)ccc3[nH]1)=C\CC[C@@]1(C)O[C@@H]21` the growth was -92% (active).
For `C=CCC(=O)N[C@H](/C=C/C(=O)O)Cc1ccc(-c2cc(Cl)cc(Cl)c2)cc1`, the growth was 106%.
Compound `NN1C(=O)CSC1=S` has a growth of 108%.
`CC(=O)C(C(C)=O)C(c1ccccc1)C(C(C)=O)C(C)=O` gave a growth of 108%.
`COc1cc(NCCN(CC(C)C)CC(C)C)c2ncc(C)cc2c1` showed a growth of 71.4%.
For `COc1ccc2c(CCC(c3ccccc3)c3ccccc3)c3[n+](cc2c1OC)CCc1cc2c(cc1-3)OCO2`, the growth was 18.5%.
Work on `O=C1CC(c2ccc3c(c2)OCO3)c2ncn(-c3ccc(Cl)cc3)c2N1` (centres undefined) yielded a growth of 18.3%.
In the case of `Clc1nc(Cl)c2ncn(CC#CCn3cnc4c(Cl)nc(Cl)nc43)c2n1`, the growth is reported as -87.2% (active).
`COc1ccc(C2CC(=O)c3c(O)c(OC)c(OC)c(OC)c3O2)c(O)c1` (centres undefined) was tested, and the growth was 22.2%.
Work on `C[N+](C)(CCOC(c1ccccc1)c1ccccc1)CC(=O)OCc1ccccc1` yielded a growth of 105%.
For `Nc1c2c(c(O)c3c1=C(CO)C=N3)=NCCS2`, the growth was -93% (active).
`Cc1cccc(NC(=O)[C@@H]2c3ccccc3C(=O)N(c3ccc(Cl)cc3)[C@H]2c2ccc(Cl)cc2)n1` showed a growth of 79.8%.
For `CC(N)C(Cc1ccccc1)c1ccc(Cl)cc1` (centres undefined), the growth was 110%.
Compound `C=CCCCC(=O)CCC(=O)OCC1O[C@@H](O[C@@H]2C(O)[C@@H](OC(C)=O)C(C)O[C@H]2O[C@H](CC=C)CCCCC)C(O)[C@@H](OC(=O)/C(C)=C/C)[C@@H]1OC(=O)/C=C/c1ccccc1` (some centres undefined) has a growth of 33.3%.
`COc1ccc2c(c1OC)C(=O)O[C@@H]2[C@H]1c2c(c(C#CC#Cc3ccc(F)c(F)c3)c3c(c2OC)OCO3)CCN1C` showed a growth of 103%.
